Experiment [1] has as its target T1, Muscle, skeletal receptor tyrosine-protein kinase (Homo sapiens) (UniProt O15146).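 Note: reported value is the mean percent inhibition of MuSK kinase.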
T1 sequence (whole entry): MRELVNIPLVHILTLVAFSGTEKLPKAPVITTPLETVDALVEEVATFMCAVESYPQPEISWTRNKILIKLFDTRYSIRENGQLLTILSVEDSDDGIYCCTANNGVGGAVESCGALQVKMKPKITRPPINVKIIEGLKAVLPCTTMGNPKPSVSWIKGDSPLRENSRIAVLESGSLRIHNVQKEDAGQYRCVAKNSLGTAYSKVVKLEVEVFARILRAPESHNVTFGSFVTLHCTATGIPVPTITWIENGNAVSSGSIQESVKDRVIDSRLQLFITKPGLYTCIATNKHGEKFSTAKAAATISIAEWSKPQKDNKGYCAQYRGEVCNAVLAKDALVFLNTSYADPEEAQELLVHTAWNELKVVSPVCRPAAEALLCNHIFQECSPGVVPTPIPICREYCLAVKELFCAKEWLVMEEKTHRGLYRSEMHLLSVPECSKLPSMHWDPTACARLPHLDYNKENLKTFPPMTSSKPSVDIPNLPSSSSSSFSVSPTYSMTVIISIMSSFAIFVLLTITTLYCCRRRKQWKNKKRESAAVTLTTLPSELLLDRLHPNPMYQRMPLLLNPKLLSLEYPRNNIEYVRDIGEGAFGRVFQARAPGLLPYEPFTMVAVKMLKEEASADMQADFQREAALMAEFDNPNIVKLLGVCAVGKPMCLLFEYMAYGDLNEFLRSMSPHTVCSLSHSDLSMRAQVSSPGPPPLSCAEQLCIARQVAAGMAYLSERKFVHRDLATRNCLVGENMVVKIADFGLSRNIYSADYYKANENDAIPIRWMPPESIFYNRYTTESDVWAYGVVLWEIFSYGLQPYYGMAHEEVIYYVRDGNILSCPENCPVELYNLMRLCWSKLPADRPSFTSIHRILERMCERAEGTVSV
Conditions: at 1 µM.

In experiment [2] the target is Platelet-derived growth factor receptor alpha (Homo sapiens) (UniProt P16234). Conditions: at 0.1 µM.
Experiment [3] shares this target. Conditions: at 1 µM.
The subject of experiment [4] is Platelet-derived growth factor receptor alpha (Homo sapiens), P16234 [D842V]. Conditions: at 0.1 µM.
Experiment [5] shares this test system. The settings on record: at 1 µM.
Experiment [6] has as its system Platelet-derived growth factor receptor alpha (Homo sapiens), P16234 [T674I]. The settings on record: at 0.1 µM.
For experiment [7] the test system is unchanged. Conditions: at 1 µM.
In experiment [8] the test system is Platelet-derived growth factor receptor alpha (Homo sapiens), P16234 [V561D]. Conditions: at 0.1 µM.
For experiment [9] the test system is unchanged. The settings on record: at 1 µM.
Experiment [10] has as its target Platelet-derived growth factor receptor beta (Homo sapiens) (UniProt P09619). The settings on record: at 0.1 µM.
For experiment [11] the target is unchanged. The settings on record: at 1 µM.
Experiment [12] has as its target Tyrosine-protein kinase FRK (Homo sapiens) (UniProt P42685). Conditions: at 0.1 µM.
For experiment [13] the target is unchanged. Conditions: at 1 µM.
For experiment [14], the target named is Protein-tyrosine kinase 2-beta (Homo sapiens) (UniProt Q14289). Conditions: at 0.1 µM.
Chain of Protein-tyrosine kinase 2-beta (Homo sapiens) (Q14289 whole entry, looked up): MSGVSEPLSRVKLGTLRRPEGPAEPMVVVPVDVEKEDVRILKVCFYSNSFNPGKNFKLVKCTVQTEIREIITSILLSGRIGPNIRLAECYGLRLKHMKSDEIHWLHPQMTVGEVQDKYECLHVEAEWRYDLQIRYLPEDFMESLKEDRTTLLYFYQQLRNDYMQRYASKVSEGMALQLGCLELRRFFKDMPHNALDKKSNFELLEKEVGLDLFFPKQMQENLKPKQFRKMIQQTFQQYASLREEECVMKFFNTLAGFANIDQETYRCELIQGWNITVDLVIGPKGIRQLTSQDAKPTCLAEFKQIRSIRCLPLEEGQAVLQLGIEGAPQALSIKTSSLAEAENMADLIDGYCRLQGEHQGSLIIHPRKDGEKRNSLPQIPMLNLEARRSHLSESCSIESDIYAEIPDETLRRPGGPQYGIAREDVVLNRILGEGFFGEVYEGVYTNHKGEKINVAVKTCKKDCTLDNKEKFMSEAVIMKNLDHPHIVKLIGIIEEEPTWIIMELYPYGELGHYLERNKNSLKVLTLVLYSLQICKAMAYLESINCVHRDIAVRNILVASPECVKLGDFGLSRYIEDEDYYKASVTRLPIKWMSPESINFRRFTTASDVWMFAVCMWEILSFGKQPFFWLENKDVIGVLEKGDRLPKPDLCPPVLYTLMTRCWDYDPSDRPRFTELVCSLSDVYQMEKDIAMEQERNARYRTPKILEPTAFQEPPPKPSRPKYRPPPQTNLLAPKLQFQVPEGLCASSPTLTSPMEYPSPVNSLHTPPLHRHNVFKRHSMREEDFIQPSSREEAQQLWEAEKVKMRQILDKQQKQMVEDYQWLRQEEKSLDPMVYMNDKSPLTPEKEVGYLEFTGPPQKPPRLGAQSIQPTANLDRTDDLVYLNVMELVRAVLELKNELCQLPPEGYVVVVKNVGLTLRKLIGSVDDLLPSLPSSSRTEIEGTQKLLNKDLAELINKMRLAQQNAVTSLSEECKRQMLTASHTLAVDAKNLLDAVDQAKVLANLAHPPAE
Experiment [15] shares this target. The settings on record: at 1 µM.
Experiment [16] concerns the target Proto-oncogene tyrosine-protein kinase receptor Ret (Homo sapiens) (UniProt P07949). The settings on record: at 0.1 µM.
The target is the same in experiment [17]. The settings on record: at 1 µM.
Experiment [18] has as its system Proto-oncogene tyrosine-protein kinase receptor Ret (Homo sapiens), P07949 [V804L]. The settings on record: at 0.1 µM.
The test system is the same in experiment [19]. The settings on record: at 1 µM.
Experiment [20] relates to Proto-oncogene tyrosine-protein kinase receptor Ret (Homo sapiens), P07949 [Y791F]. Conditions: at 0.1 µM.
Chain of Proto-oncogene tyrosine-protein kinase receptor Ret (Homo sapiens), P07949 [Y791F] (P07949 whole entry Y791F): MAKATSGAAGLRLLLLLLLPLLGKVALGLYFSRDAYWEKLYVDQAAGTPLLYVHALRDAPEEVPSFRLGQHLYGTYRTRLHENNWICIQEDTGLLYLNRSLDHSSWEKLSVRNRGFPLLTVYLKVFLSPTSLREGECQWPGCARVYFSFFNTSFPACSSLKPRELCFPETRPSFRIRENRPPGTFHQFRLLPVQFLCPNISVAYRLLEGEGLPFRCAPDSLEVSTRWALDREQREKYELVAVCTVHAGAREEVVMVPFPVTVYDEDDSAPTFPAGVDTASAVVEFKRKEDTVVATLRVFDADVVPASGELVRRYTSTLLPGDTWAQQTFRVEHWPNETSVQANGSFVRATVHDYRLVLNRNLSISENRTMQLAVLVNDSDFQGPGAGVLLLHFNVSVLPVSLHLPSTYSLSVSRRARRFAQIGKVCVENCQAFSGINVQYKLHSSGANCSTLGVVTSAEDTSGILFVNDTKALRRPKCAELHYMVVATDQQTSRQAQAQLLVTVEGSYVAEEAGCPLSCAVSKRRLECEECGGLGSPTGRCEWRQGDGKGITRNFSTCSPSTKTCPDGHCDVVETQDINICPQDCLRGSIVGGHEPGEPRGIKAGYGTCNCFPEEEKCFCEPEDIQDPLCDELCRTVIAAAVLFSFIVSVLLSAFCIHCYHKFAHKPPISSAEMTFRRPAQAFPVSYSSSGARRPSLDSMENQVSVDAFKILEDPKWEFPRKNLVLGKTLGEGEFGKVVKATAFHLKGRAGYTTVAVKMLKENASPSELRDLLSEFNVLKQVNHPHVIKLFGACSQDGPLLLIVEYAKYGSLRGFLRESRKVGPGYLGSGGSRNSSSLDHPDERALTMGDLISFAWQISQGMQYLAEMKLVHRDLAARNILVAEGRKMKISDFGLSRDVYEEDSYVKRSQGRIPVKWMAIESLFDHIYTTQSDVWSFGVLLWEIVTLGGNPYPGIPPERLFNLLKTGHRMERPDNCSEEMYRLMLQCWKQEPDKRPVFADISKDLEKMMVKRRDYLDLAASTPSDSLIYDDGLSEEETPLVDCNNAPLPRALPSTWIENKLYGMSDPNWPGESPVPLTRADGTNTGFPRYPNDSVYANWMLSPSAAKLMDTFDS

Chain of Platelet-derived growth factor receptor alpha (Homo sapiens), P16234 [T674I] (P16234 whole entry T674I): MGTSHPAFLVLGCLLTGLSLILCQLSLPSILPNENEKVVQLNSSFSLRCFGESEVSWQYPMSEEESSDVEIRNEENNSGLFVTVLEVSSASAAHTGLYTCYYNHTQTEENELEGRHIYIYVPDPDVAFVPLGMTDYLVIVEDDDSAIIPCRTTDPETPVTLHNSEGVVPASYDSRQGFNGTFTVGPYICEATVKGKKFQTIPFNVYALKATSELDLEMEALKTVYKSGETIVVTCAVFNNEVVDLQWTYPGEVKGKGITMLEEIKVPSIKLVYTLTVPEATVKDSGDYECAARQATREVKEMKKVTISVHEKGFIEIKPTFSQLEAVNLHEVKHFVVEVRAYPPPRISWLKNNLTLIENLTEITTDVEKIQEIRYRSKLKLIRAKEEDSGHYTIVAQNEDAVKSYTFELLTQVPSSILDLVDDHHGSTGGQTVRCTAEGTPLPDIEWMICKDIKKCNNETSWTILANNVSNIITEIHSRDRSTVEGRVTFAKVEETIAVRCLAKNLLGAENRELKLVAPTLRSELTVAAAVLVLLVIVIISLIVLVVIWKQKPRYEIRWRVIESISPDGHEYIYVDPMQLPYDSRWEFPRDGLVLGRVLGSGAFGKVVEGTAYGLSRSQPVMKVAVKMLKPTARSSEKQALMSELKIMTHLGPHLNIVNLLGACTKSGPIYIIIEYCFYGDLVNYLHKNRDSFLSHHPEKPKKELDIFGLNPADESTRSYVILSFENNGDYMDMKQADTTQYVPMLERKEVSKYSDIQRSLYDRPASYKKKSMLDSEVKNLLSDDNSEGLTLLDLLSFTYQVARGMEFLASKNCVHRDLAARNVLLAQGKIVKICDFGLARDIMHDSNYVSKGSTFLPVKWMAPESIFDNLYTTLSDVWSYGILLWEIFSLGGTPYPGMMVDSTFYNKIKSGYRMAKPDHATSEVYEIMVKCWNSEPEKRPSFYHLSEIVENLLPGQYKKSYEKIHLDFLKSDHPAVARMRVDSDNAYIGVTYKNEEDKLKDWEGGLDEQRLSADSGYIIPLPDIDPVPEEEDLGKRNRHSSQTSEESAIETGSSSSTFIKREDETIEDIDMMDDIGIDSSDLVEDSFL
Chain of Proto-oncogene tyrosine-protein kinase receptor Ret (Homo sapiens), P07949 [V804L] (P07949 whole entry V804L): as the sequence (P07949 whole entry Y791F) above, with F791Y, V804L counted along it
Chain of Tyrosine-protein kinase FRK (Homo sapiens) (P42685 whole entry): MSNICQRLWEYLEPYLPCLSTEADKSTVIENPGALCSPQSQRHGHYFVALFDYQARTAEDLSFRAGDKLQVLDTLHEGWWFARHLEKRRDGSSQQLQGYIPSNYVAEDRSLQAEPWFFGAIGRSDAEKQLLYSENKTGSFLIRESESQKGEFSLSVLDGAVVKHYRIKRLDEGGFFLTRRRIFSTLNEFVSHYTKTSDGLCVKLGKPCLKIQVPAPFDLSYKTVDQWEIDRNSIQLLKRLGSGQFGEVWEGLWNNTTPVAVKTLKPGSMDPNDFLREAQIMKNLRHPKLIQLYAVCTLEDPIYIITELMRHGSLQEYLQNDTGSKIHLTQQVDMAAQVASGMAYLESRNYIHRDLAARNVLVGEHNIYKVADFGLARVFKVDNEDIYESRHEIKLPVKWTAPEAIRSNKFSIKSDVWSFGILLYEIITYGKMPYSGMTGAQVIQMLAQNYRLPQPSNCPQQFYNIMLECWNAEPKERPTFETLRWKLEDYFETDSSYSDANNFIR

As for `Cn1cc(C=C2C(=O)Nc3cccnc32)c2ccccc21`, the inhibition (usually the drop in the measured response relative to a control, in per cent) was 12.8% in experiment [1]; 19.5% in experiment [2]; 65.3% in experiment [3]; 9.02% in experiment [4]; 47.1% in experiment [5]; 5.86% in [6]. The inhibition in experiment [7] was 20.2%; in [8], 12.4%; in experiment [9] it was 58.7%; in experiment [10], 12.5%; in experiment [11], 42%; in experiment [12], 0.71%. The inhibition in experiment [13] is 3.75%; in experiment [14], 5.59%; in experiment [15], 25.2%.
As to `CS(=O)(=O)Nc1ccc(N/C=C2\C(=O)Nc3ccccc32)cc1`, the inhibition in experiment [1] came to 35.9%; in [2], 9.58%; in experiment [3], 41.9%; in experiment [4] it was 2.98%; in [5], 18%; in [6], 11.1%. Moreover, the inhibition in experiment [7] is 62.5%; in experiment [8], 15%; in experiment [9], 51%; in [10] it was 6.47%; in experiment [11] it was 38%; in experiment [12], -0.66%. Besides, the inhibition in experiment [13] was 0.76%; in [14], -3.21%; in experiment [15] it was 20.1%; in experiment [16] it was 10.4%; in [17], 49.4%; in experiment [18], 17.9%. Besides, the inhibition in [19] is 66.2%; in [20], 8.53%.
In the case of `CN1CCC(C(=O)Nc2n[nH]c3nnc(-c4ccccc4)cc23)CC1`, the inhibition is 5.06% in [1]; 5.74% in experiment [2]; 16.5% in [3]; 3.37% in [4]; 3.2% in [5]; 6.86% in [6]. Besides, the inhibition stood at 7.55% in experiment [7]; 7.2% in [8]; 6.38% in experiment [9]; 2.43% in experiment [10]; 7.79% in [11]; 2.63% in [12]. The inhibition is 2.86% in experiment [13]; 13.3% in experiment [14]; 15.2% in experiment [15]; 1.29% in [16]; 2.61% in experiment [17]; 4.66% in [18]. Besides, the inhibition in [19] was 14.7%; in [20], 3.08%.
On to `CCn1c(-c2nonc2N)nc2cnc(Oc3cccc(NC(=O)c4ccc(OCCN5CCOCC5)cc4)c3)cc21`, for which the inhibition was -1.35% in experiment [1]; 5.93% in experiment [2]; 9.57% in experiment [3]; 1.95% in experiment [4]; 4.64% in experiment [5]; 4.39% in experiment [6]. In addition, the inhibition amounted to 9.13% in experiment [7]; 3.13% in [8]; 3.7% in experiment [9]; 2.12% in [10]; 9.39% in [11]; 2.25% in experiment [12]. The inhibition in experiment [13] came to 0.86%; in experiment [14], 4.56%; in experiment [15], 13%; in experiment [16] it was 6.91%; in [17] it was 10.4%; in experiment [18], 2.37%. Further, the results for the inhibition in experiment [19] and in experiment [20] were 6.08% and 5.99%, respectively.
With `Nc1ncnc2occ(-c3ccc(NC(=O)Nc4cccc(C(F)(F)F)c4)cc3)c12`, the inhibition in experiment [1] was 90.2%; in experiment [2] it was 88.2%; in [3], 93.1%; in [4] it was 26.5%; in experiment [5] it was 76.4%; in experiment [6], 79.5%. Also, the inhibition is 85% in experiment [7]; 95.3% in experiment [8]; 99% in [9]; 69.4% in [10]; 94.8% in [11]; 4.28% in [12]. For the same molecule, the inhibition in experiment [13] is 21.2%; in experiment [14], 8.39%; in experiment [15], 32.3%; in experiment [16] it was 84.9%; in experiment [17], 87.2%; in experiment [18], 64.8%. Moreover, the inhibition came to 79.9% in experiment [19] and 73.9% in [20].
Turning to `Fc1cccc(COc2ccc(Nc3ncnc4cc(-c5ccc[nH]5)sc34)cc2Cl)c1`, the inhibition in experiment [1] came out at 6.25%; in experiment [2] it was 9.2%; in experiment [3], 15.6%; in experiment [4], 2.17%; in experiment [5], 4.7%; in [6] it was 4.02%. Besides, the inhibition in experiment [7] is 4.37%; in experiment [8], 2.42%; in experiment [9], 5.59%; in experiment [10] it was 3.02%; in [11], 8.52%; in [12], 2.14%. Further, the inhibition in experiment [13] stood at 2.25%; in experiment [14], 7.86%; in [15], 11.5%; in [16] it was 9%; in experiment [17], 11.5%; in [18], 3.25%. In addition, the inhibition in [19] was determined as 8.38%; in experiment [20], 7.54%.
Regarding `O=C1NC(=O)C(c2ccccc2Cl)=C1Nc1cccc(O)c1`, the inhibition in experiment [1] was 6.51%; in experiment [2], 5.26%; in experiment [3] it was 9.63%; in experiment [4], 0.89%; in experiment [5], -0.58%; in experiment [6] it was 1.6%. Moreover, the inhibition in experiment [7] worked out at 2.66%; in [8] it was 1.34%; in experiment [9] it was 2.14%; in [10] it was 4.9%; in [11] it was 3.43%; in [12], 0.88%. Moreover, the inhibition in [13] is 0.39%; in experiment [14] it was 5.7%; in experiment [15], 8.51%; in [16] it was 1.55%; in experiment [17], 7.91%; in [18], 3.61%. Also, the inhibition in experiment [19] was 2.98%; in experiment [20] it was 2.99%.

The values above are taken from ChEMBL document CHEMBL1961873, “Compounds: GSK PKIS; Assays: Nanosyn kinase panel” (2012).
